From PubChem BioAssay (NCI)
About 83,000 compounds went through this panel and 20% of them were active in at least one assay; those are over-represented in the sample as a whole.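 For each line, cells grew in 96-well plates with the test compound present at a single concentration for 48 hours.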 The source made the active and inactive calls. Rule for the calls: active = growth percent below 10; inactive = the rest.

Assays:
Experiment in all cases: NCI-60 one-dose screen, 48 h (100 = growth as untreated, 0 = no growth, -100 = all killed)
Settings in all cases: 10 µM unless noted
SK-MEL-2 melanoma = test system: SK-MEL-2 melanoma
EKVX NSCLC = test system: EKVX NSCLC
SN12C renal = test system: SN12C renal
UO-31 renal = test system: UO-31 renal
TK-10 renal = test system: TK-10 renal
ACHN renal = test system: ACHN renal
CAKI-1 renal = test system: CAKI-1 renal
A498 renal = test system: A498 renal
CCRF-CEM leukemia = test system: CCRF-CEM leukemia
MOLT-4 leukemia = test system: MOLT-4 leukemia
SR leukemia = test system: SR leukemia
RPMI-8226 leukemia = test system: RPMI-8226 leukemia
OVCAR-5 ovarian = test system: OVCAR-5 ovarian
OVCAR-4 ovarian = test system: OVCAR-4 ovarian
SK-OV-3 ovarian = test system: SK-OV-3 ovarian
IGROV1 ovarian = test system: IGROV1 ovarian
OVCAR-3 ovarian = test system: OVCAR-3 ovarian
HS 578T breast = test system: HS 578T breast
NCI/ADR-RES ovarian = test system: NCI/ADR-RES ovarian
OVCAR-8 ovarian = test system: OVCAR-8 ovarian

Measured: growth

COc1cccc(-c2nn(-c3ccccc3)cc2-c2ccnc(NCCCNS(=O)(=O)c3ccc(Cl)cc3)c2)c1
inactive: SK-MEL-2 melanoma 47.1% | EKVX NSCLC 64% | SN12C renal 49.3% | UO-31 renal 22% | TK-10 renal 52.3% | ACHN renal 38.6% | CAKI-1 renal 49.1% | A498 renal 42.3% | CCRF-CEM leukemia 21.4% | MOLT-4 leukemia 14.8% | RPMI-8226 leukemia 26.6% | OVCAR-5 ovarian 75.3% | OVCAR-4 ovarian 42.8% | SK-OV-3 ovarian 60.5% | IGROV1 ovarian 41.4% | OVCAR-3 ovarian 54% | HS 578T breast 49.9% | NCI/ADR-RES ovarian 35.6%
active: SR leukemia 7.26%

O=C(/C=C/c1ccc2ccccc2c1)Nc1ncc(Cc2ccccc2)s1
inactive: SK-MEL-2 melanoma 98.1% | EKVX NSCLC 71.4% | SN12C renal 43.9% | UO-31 renal 43.5% | TK-10 renal 22.6% | CAKI-1 renal 45.1% | A498 renal 86.2% | CCRF-CEM leukemia 49.2% | MOLT-4 leukemia 65.8% | SR leukemia 16.9% | OVCAR-8 ovarian 59.8% | OVCAR-5 ovarian 49.5% | SK-OV-3 ovarian 87.8% | IGROV1 ovarian 55.6% | OVCAR-3 ovarian 10% | HS 578T breast 29.2% | NCI/ADR-RES ovarian 32.3%
active: ACHN renal 6.83% | OVCAR-4 ovarian -37.5%

Nc1ncnc2nc(Br)[nH]c12
inactive: SK-MEL-2 melanoma 102% | EKVX NSCLC 105% | SN12C renal 100% | UO-31 renal 101% | TK-10 renal 96.2% | ACHN renal 98.7% | CAKI-1 renal 93% | A498 renal 98.1% | CCRF-CEM leukemia 94.3% | MOLT-4 leukemia 96.1% | SR leukemia 91.8% | OVCAR-5 ovarian 99.8% | OVCAR-4 ovarian 102% | SK-OV-3 ovarian 95.2% | IGROV1 ovarian 106% | OVCAR-3 ovarian 106% | HS 578T breast 103% | NCI/ADR-RES ovarian 97.1%

O=C1C(=O)N(CCCCn2cc(-c3ccccc3)nn2)c2ccccc21
inactive: SK-MEL-2 melanoma 122% | EKVX NSCLC 93.9% | SN12C renal 94.3% | UO-31 renal 75.3% | TK-10 renal 136% | ACHN renal 103% | CAKI-1 renal 92% | A498 renal 110% | CCRF-CEM leukemia 97.2% | MOLT-4 leukemia 101% | SR leukemia 108% | RPMI-8226 leukemia 95.6% | OVCAR-5 ovarian 102% | OVCAR-4 ovarian 106% | SK-OV-3 ovarian 111% | IGROV1 ovarian 101% | OVCAR-3 ovarian 111% | HS 578T breast 99.1% | NCI/ADR-RES ovarian 104%

COc1ccc2[nH]cc(-c3nc(-c4c[nH]c5ncccc45)cs3)c2c1
active: CAKI-1 renal 4.05% | MOLT-4 leukemia 8.76% | SR leukemia -7.54%
inactive: SK-MEL-2 melanoma 32.9% | EKVX NSCLC 64.4% | SN12C renal 53.2% | UO-31 renal 15.1% | TK-10 renal 31.9% | ACHN renal 19.8% | A498 renal 10.9% | CCRF-CEM leukemia 28.3% | RPMI-8226 leukemia 40.9% | OVCAR-5 ovarian 81.5% | SK-OV-3 ovarian 41.4% | IGROV1 ovarian 30.7% | OVCAR-3 ovarian 50.6% | HS 578T breast 57.5% | NCI/ADR-RES ovarian 47%

Clc1cc(Cl)cc(Nc2ccc3c(OCCCN4CCOCC4)cccc3n2)c1
inactive: SK-MEL-2 melanoma 87.8% | EKVX NSCLC 62.2% | SN12C renal 76.1% | UO-31 renal 28.6% | TK-10 renal 80.5% | ACHN renal 49.9% | CAKI-1 renal 56.6% | A498 renal 59.8% | CCRF-CEM leukemia 29.5% | MOLT-4 leukemia 22.5% | RPMI-8226 leukemia 11.1% | OVCAR-5 ovarian 49.3% | OVCAR-4 ovarian 65.3% | IGROV1 ovarian 72.9% | OVCAR-3 ovarian 64.8% | HS 578T breast 35.9% | NCI/ADR-RES ovarian 60.9%
active: SR leukemia 6.22%

COc1ccc(C2(Cl)c3ccccc3N(c3ccccc3)c3ccccc32)cc1
active: SK-MEL-2 melanoma -39.9% | EKVX NSCLC 0.119% | SN12C renal -1.51% | UO-31 renal 7.46% | TK-10 renal 8.72% | ACHN renal 4.85% | CAKI-1 renal 7.42% | A498 renal -26.5% | SR leukemia 3.25% | OVCAR-4 ovarian 3.18% | SK-OV-3 ovarian -11.1% | OVCAR-3 ovarian -43.9% | HS 578T breast -12.9%
inactive: CCRF-CEM leukemia 20.6% | MOLT-4 leukemia 12.7% | OVCAR-5 ovarian 17% | IGROV1 ovarian 17.5% | NCI/ADR-RES ovarian 21.4%

Cc1cc(N=O)cc(C(C)(C)C)c1O
inactive: SK-MEL-2 melanoma 85.2% | EKVX NSCLC 95.4% | SN12C renal 101% | UO-31 renal 92.3% | TK-10 renal 94.1% | ACHN renal 108% | CAKI-1 renal 86.1% | A498 renal 74.3% | CCRF-CEM leukemia 82.5% | MOLT-4 leukemia 94.2% | SR leukemia 98.9% | OVCAR-8 ovarian 103% | OVCAR-5 ovarian 108% | OVCAR-4 ovarian 97.7% | SK-OV-3 ovarian 75.8% | IGROV1 ovarian 98.6% | OVCAR-3 ovarian 105% | HS 578T breast 90.8% | NCI/ADR-RES ovarian 99.3%

Brc1ccc2[nH]cc(-c3nc(-c4c[nH]c5ncccc45)cs3)c2c1
inactive: SK-MEL-2 melanoma 36.3% | EKVX NSCLC 43.9% | SN12C renal 49.8% | UO-31 renal 19.2% | TK-10 renal 30.1% | ACHN renal 15.9% | A498 renal 43.6% | CCRF-CEM leukemia 29.7% | MOLT-4 leukemia 18.4% | RPMI-8226 leukemia 39.9% | OVCAR-8 ovarian 46.3% | SK-OV-3 ovarian 55% | IGROV1 ovarian 23.1% | OVCAR-3 ovarian 52.4% | HS 578T breast 71.8% | NCI/ADR-RES ovarian 32.7%
active: CAKI-1 renal 7.49% | SR leukemia 9.23%

O=C1c2cccc3cccc(c23)C(=O)N1CC#Cc1ccc2c3c(cccc13)C(=O)N(CCO)C2=O
inactive: SK-MEL-2 melanoma 102% | EKVX NSCLC 76.3% | SN12C renal 90.7% | UO-31 renal 57.3% | TK-10 renal 165% | ACHN renal 87.1% | CAKI-1 renal 56.8% | A498 renal 105% | CCRF-CEM leukemia 80.6% | MOLT-4 leukemia 62.3% | SR leukemia 71.4% | RPMI-8226 leukemia 74.5% | OVCAR-5 ovarian 105% | OVCAR-4 ovarian 92.7% | IGROV1 ovarian 48.5% | OVCAR-3 ovarian 87% | HS 578T breast 83.3% | NCI/ADR-RES ovarian 91.7%

CCCCC/C(=C\c1ccccc1)C1OC(C)C(C)O1 (configuration not stated)
inactive: SK-MEL-2 melanoma 83.5% | EKVX NSCLC 103% | SN12C renal 97.2% | UO-31 renal 101% | TK-10 renal 91% | ACHN renal 101% | CAKI-1 renal 93.6% | A498 renal 105% | CCRF-CEM leukemia 97.2% | MOLT-4 leukemia 110% | SR leukemia 99.4% | OVCAR-8 ovarian 96.3% | OVCAR-5 ovarian 93.7% | OVCAR-4 ovarian 108% | SK-OV-3 ovarian 96.7% | IGROV1 ovarian 112% | OVCAR-3 ovarian 101% | HS 578T breast 110% | NCI/ADR-RES ovarian 100%

CCN(CC)c1ccc(/C=C/c2cc(C)c3ccccc3n2)cc1
inactive: SK-MEL-2 melanoma 72.9% | EKVX NSCLC 92.8% | SN12C renal 60% | UO-31 renal 66.6% | TK-10 renal 70.3% | ACHN renal 60.8% | CAKI-1 renal 51.9% | A498 renal 51.7% | CCRF-CEM leukemia 53.4% | MOLT-4 leukemia 23.5% | SR leukemia 43.6% | RPMI-8226 leukemia 65.6% | OVCAR-5 ovarian 92.4% | OVCAR-4 ovarian 82.8% | SK-OV-3 ovarian 57.7% | IGROV1 ovarian 54.1% | OVCAR-3 ovarian 37.1% | HS 578T breast 93.8% | NCI/ADR-RES ovarian 15.9%

COc1ccc2c3c(c4ccccc4cc13)C(=O)N(CCN(C)CCN)C2=O
active: EKVX NSCLC -48% | SN12C renal -63.3% | UO-31 renal -83.7% | TK-10 renal -73.8% | ACHN renal -71.6% | CAKI-1 renal 3.18% | A498 renal -48.8% | CCRF-CEM leukemia -65.1% | MOLT-4 leukemia -32.5% | SR leukemia -31.8% | RPMI-8226 leukemia -45.1% | OVCAR-8 ovarian -52.5% | OVCAR-4 ovarian -79.4% | SK-OV-3 ovarian -6.29% | IGROV1 ovarian -48.4% | OVCAR-3 ovarian -62.5% | NCI/ADR-RES ovarian -7.12%
inactive: SK-MEL-2 melanoma 22.3% | HS 578T breast 24.8%

COc1cc(-c2cc3ncccc3c3[nH]c(=O)c4cccnc4c23)cc(OC)c1OC
active: A498 renal -18.1% | RPMI-8226 leukemia 6.32%
inactive: SK-MEL-2 melanoma 44.6% | EKVX NSCLC 33.2% | SN12C renal 42.7% | UO-31 renal 36.2% | TK-10 renal 52.2% | ACHN renal 46.7% | CAKI-1 renal 28.4% | CCRF-CEM leukemia 13.1% | MOLT-4 leukemia 31.6% | SR leukemia 20% | OVCAR-4 ovarian 58.1% | SK-OV-3 ovarian 11.2% | IGROV1 ovarian 50.1% | OVCAR-3 ovarian 33.6% | HS 578T breast 10.6% | NCI/ADR-RES ovarian 22.1%

COc1ccc(NC(=S)N/N=C/c2ccccc2SSCCC(=O)OC[C@H]2O[C@H](O)[C@H](O)[C@@H](O)[C@@H]2O)cc1
inactive: SK-MEL-2 melanoma 78.9% | EKVX NSCLC 72.9% | SN12C renal 81.2% | UO-31 renal 81.4% | TK-10 renal 136% | ACHN renal 101% | A498 renal 93.4% | CCRF-CEM leukemia 92.4% | MOLT-4 leukemia 65.4% | SR leukemia 49.6% | RPMI-8226 leukemia 91.7% | OVCAR-8 ovarian 68.3% | OVCAR-5 ovarian 100% | OVCAR-4 ovarian 80.4% | SK-OV-3 ovarian 73.5% | IGROV1 ovarian 56.8% | OVCAR-3 ovarian 91.3% | HS 578T breast 91.6% | NCI/ADR-RES ovarian 59.7%

COc1ccc(-c2cc(-c3c(C)oc4cc5occc5c(OC)c4c3=O)nc(N)c2C#N)cc1OC
inactive: SK-MEL-2 melanoma 60.7% | EKVX NSCLC 92.8% | SN12C renal 77.6% | UO-31 renal 45.2% | TK-10 renal 77.1% | ACHN renal 65.6% | A498 renal 23.7% | CCRF-CEM leukemia 43.8% | MOLT-4 leukemia 30.9% | RPMI-8226 leukemia 55.2% | OVCAR-8 ovarian 61.2% | OVCAR-5 ovarian 92.9% | OVCAR-4 ovarian 74.6% | SK-OV-3 ovarian 75.7% | IGROV1 ovarian 51.8% | OVCAR-3 ovarian 77.4% | HS 578T breast 53.5% | NCI/ADR-RES ovarian 61.9%
active: SR leukemia 5.99%
